G9a block – qHTS Assay for Inhibitors of Histone Lysine Methyltransferase G9a; G9a H3K9 monomethylation, AlphaScreen, 2 h; 350,000 tested, 8.8% active; Potency, µM (top dose mostly 102 µM), for the others: at the top dose activity, negative = inhibition, most hits filed as inhibitors; note: potency is the fitted concentration of half-maximal effect; % is set by controls: 0 for no effect and ±100 for the full control effect; nearly all actives have a fitted effect of over 75% in size
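Compounds were preincubated with 20 nM G9a for 15 min, after which biotinylated H3K9 peptide (500 nM) and SAM (20 uM) started a 2 h room-temperature reaction. Monomethylated product was quantified by antibody-based AlphaScreen chemiluminescence.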
HP1b chromo inh – HTS for Inhibitors of HP1-beta Chromodomain Interactions with Methylated Histone Tails; AlphaScreen HP1-beta / biotin-H3K9me3 peptide binding; Potency, µM (top dose mostly 114 µM), inactives show at the highest dose activity change, negative = inhibition, usual class: inhibitors; 390,000 tested, 0.56% active; note: potency is the fitted concentration of half-maximal effect; nearly all actives have a fitted effect of over 70% in size
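HP1-beta protein (50 nM final) preincubated 30 min at room temperature with biotinylated H3(1-18)K9me3 peptide (50 nM) in PBS pH 7.4, 0.01% Tween-20, then compound added for 30 min. AlphaScreen streptavidin donor/nickel chelate acceptor beads (10 ug/mL final), 30 min dark, luminescence read.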
CtBP-E1A inh – qHTS Assay for Inhibitors of the CtBP/E1A Interaction; CtBP / adenovirus E1A interaction (AlphaScreen); AlphaScreen GST-E1A/His-CtBP binding, 1536-well; hits give low values; activity change, % (no concentration beside the values); 340,000 tested, 0.49% active; in the data active = activity change below about -65%; inconclusive = mostly about -30% to -63%; note: % is set by controls: 0 for no effect and ±100 for the full control effect
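Steps: dispense buffer (Tris pH 8.0, NaCl 300 mM, TCEP 1 mM, BSA, Tween 20); add 5X protein mix (GST-E1A, His-CtBP, 125 nM each); pin 23 nL compound; 2 h at 37 °C, dark; add 5X beads (50 ug/mL); 1 h; read.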
BAZ2B inh – qHTS Assay for Inhibitors of BAZ2B; Bromodomain adjacent to zinc finger domain protein 2B (Homo sapiens), Q9UIF8; AlphaScreen BAZ2B-H3K14Ac peptide displacement; Potency, µM (series often up to 114 µM), inactives show top-dose activity change, negative = inhibition, most hits filed as inhibitors; 360,000 tested, 4.4% active; AID 504333, 2011; note: potency is the fitted concentration of half-maximal effect; % is set by controls: 0 for no effect and ±100 for the full control effect; nearly all actives have a fitted effect of over 60% in size
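Complex of BAZ2B and biotin-H3K14Ac (50 nM apiece) forms over 30 min at RT, then faces library compounds up to 110 uM for another 30 min; AlphaScreen beads added, 20 min dark incubation, luminescence read.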
Six1-Eya2 blk – qHTS Assay for Inhibitors of the Six1/Eya2 Interaction. AlphaScreen GST-Six1/His-Eya2 binding, biochemical; hits give low values. Homeobox protein SIX1 (Homo sapiens) + Protein phosphatase EYA2 (Homo sapiens), …. activity change, % (no concentration beside the values). AID 651725, 2012. 360,000 tested, 0.56% active; in the data active = activity change below about -65%; inconclusive = mostly about -30% to -63%; note: % is set by controls: 0 for no effect and ±100 for the full control effect
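Compounds are tested against tagged Six1 and Eya2 proteins bridged by glutathione donor and nickel acceptor beads; after a one-hour incubation at 37 °C without light, AlphaScreen emission is recorded.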
JMJD2A Tudor inh – qHTS Assay for Inhibitors of JMJD2A-Tudor Domain | Lysine-specific demethylase 4A (Homo sapiens), O75164 | AlphaScreen JMJD2A-Tudor / H3K4me3 peptide binding | Potency, µM (top dose mostly 114 µM), for the others: at the top dose activity change, negative = inhibition, actives largely listed as inhibitors | 390,000 tested, 4.4% active; note: potency is the fitted concentration of half-maximal effect; % is set by controls: 0 for no effect and ±100 for the full control effect; nearly all actives have a fitted effect of over 50% in size
* = called active by the depositor; ? = inconclusive; nt = not tested or not shown; [ ] = dose if it differs, or a comment. A selection: hits, their analogues and other compounds. The true share with any hit is near 10%. Unless noted, calls come from the whole dose curve; as a rule, active = well fitted inhibition curve with a large enough effect; inconclusive = small, poorly fitted or top-dose-only effect; inactive = no such curve, though single readings can be large or run the other way.

SMILES	G9a block	HP1b chromo inh	CtBP-E1A inh	BAZ2B inh	Six1-Eya2 blk	JMJD2A Tudor inh
COc1ccccc1CNCC(c1ccccc1)c1ccccc1	40µM*	nt	nt	50µM*	nt	nt
COc1ccc(C(=O)[C@H]2[C@H]3C(=O)N(c4ccc(OC(C)=O)cc4)C(=O)[C@H]3C3C=CC=NN32)cc1 (some centres not stated)	nt	6%	-4	-20%	-9	-23%
CCOC(=O)c1c(NC(=O)COC(=O)/C=C/c2ccco2)sc2c1CC(C)(C)NC2(C)C	16µM*	?	-27	?	-15	?
CN1CCN(c2ncc3nc(-c4ccc(Cl)cc4)c(=O)n(C)c3n2)CC1	3%[0.501 µM]	nt	nt	nt	nt	nt
COc1ccc2cc(C(c3nnnn3Cc3ccc(F)cc3)N3CCCCCC3)c(=O)[nH]c2c1 (configuration not stated)	?	29%	0	42%	-1	-26%
Cc1ccc(N=Cc2ccc(N(C)C)cc2)cc1	-35%	6%	7	-6%	3	-14%
CCCC(=O)N(c1ccc2oc(C)c(C(C)=O)c2c1)S(=O)(=O)c1ccc(C(=O)O)cc1	35µM*	-3%	-1	-2%	10	-14%
O=C(O)c1ccc(N/N=C/c2ccnc3ccccc23)cc1	?	59%	?	-35%	-20	-23%
Cc1cc(C)c(S(C)(=O)=O)c(NN)n1	0%	18%	1	-29%	4	-2%
CC(Oc1ccccc1)C(=O)NC1=NCCS1 (configuration not stated)	?	18%	0	-28%	2	32µM*
Cn1c(=N)c(S(=O)(=O)c2ccccc2)cc2c(=O)n3ccccc3nc21	-10%[59 µM]	48%	-70*	2%	?	0%
Cc1cc([N+](=O)[O-])cnc1N1CCOCC1	5%	32%	3	-7%	1	-13%
O=[N+]([O-])c1cccc(CSc2nnc3ccccn23)c1	-6%	20%	-18	1%	0	-1%
COc1cc(NC(=O)c2ccc(-c3cnn(C)c3)c3ccoc23)cc(OC)c1OC	nt	nt	0	nt	6	nt
CSc1ccc(C(=S)N2CCN(Cc3ccccc3)CC2)cc1	32µM*	-36%	-27	?	-24	?
COc1ccc(NC(=O)C2CCCN(S(=O)(=O)c3ccc4[nH]c(=O)ccc4c3)C2)cc1 (configuration not stated)	13%	68%	4	2%	-1	-7%
CC(C)c1ccc(OC(=O)c2cccc(S(=O)(=O)N3CCN(C)CC3)c2)cc1	20µM*	-10%	0	?	-15	?
Cc1ccc(S(=O)(=O)c2cc3c(=O)n4ccccc4nc3n(CCCN3CCOCC3)c2=N)cc1C	12%	12%	-25	-16%[57.1 µM]	-10	-34%
COc1ccc(NC(=O)C2CCN(S(=O)(=O)c3cccc4nonc34)CC2)cc1	45µM*	27%	6	2%	-5	6%
COc1ccc(-c2sc(Nc3ccccc3)n[n+]2C)c(C)c1C	nt	13%	-13	8%[57.1 µM]	-1	-17%
C=CCN(CC=C)C(=O)c1cccc(S(=O)(=O)N2c3ccccc3CC2C)c1 (configuration not stated)	-5%	24%	2	-24%	-4	5%
Cc1ccccc1N/N=C/c1ccc(C#N)cc1	10µM*	12%	2	?	-9	-32%
CCOC(=O)C1CCN(C2=NC(=O)/C(=C/c3ccc(OC)c(OC)c3)S2)CC1	40µM*	0%	nt	-22%	-2	-21%
O=C(c1cnc2n(c1=O)CCS2)N(C1CCCCC1)C1CCCCC1	79µM*	40%	-4	3%	11	-7%

Screening results from PubChem.
